Results published in PubChem BioAssay (NCATS).
Unmarked numbers belong to inactive results. The source made the active and inactive calls. Calls come from the whole dose curve; as a rule, active = well fitted inhibition curve with a large enough effect; inconclusive = small, poorly fitted or top-dose-only effect; inactive = flat fitted curve, though single readings scatter.
Potency is the fitted concentration of half-maximal effect.

Each compound was assayed against Phosphoglycerate kinase, glycosomal (Trypanosoma brucei brucei) (UniProt P07378) (assay: qHTS Validation Assay to Find Inhibitors of Phosphoglycerate Kinase (AID 504547;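 for activity, negative = inhibition: control wells lack PGK and mark full inhibition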)). Conditions: enzymatic PGK inhibition, coupled luminescence read-out; series mostly up to 57.5 µM; activity, negative = inhibition: at the top concentration.
Chain of Phosphoglycerate kinase, glycosomal (Trypanosoma brucei brucei) (P07378 whole entry, looked up): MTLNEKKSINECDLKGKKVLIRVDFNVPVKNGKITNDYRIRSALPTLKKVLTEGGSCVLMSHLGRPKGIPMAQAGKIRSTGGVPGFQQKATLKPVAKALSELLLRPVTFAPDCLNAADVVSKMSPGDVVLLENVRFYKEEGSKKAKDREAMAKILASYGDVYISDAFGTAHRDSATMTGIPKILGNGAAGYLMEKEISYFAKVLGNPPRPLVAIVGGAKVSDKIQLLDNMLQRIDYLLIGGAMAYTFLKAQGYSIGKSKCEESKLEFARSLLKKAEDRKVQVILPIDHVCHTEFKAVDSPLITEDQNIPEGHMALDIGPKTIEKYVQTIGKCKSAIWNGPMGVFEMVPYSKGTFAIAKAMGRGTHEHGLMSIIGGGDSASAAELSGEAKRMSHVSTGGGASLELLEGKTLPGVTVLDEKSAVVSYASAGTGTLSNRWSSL
Text: NIH Molecular Libraries Probe Production Network [MLPCN]
NIH Chemical Genomics Center [NCGC]
PI Name: Malcolm Walkinshaw, University of Edinburgh
Several species of the Trypanosomatidae family of parasitic protozoans cause a spectrum of diseases
throughout the tropical and subtropical world. Sleeping sickness, caused by two subspecies of Trypanosoma brucei, is endemic to areas of sub-Saharan Africa, while Chagas disease, a manifestation of Trypanosoma cruzi infection, is prevalent throughout Central and South America. In addition, many species of Leishmania are responsible for a range of cutaneous and visceral diseases, causing ulcers, destructive lesions and kalaazar, a lethal infection of the viscera. Collectively, these organisms infect 30 million people worldwide (~500 million live in endemic areas), and account for ~130,000 deaths annually. Given their debilitating and prevalent nature, trypanosomatid parasites impose a heavy medical, economic and social burden on entire populations, primarily in the developing world. The problem is further exacerbated by the fact that existing treatments have progressed little in the past 50 years, and current drugs show high toxicity and poor efficacy.
Blood-stream stages of T. brucei are entirely dependent on glycolysis as a source of ATP, and the tricarboxylic acid cycle and oxidative phosphorylation are both repressed. Glycolysis in axenically cultured T. cruzi, representing the intracellular pathogenic stage, is also essential for these parasites. […] Previous studies have shown that the glycolytic enzyme, phosphoglycerate kinase (PGK), is a viable target for drugs to kill these parasites.
NCGC Assay Protocol Summary:
Briefly, 3ul of substrate/PGK buffer (columns 1,2,5-48) are dispensed into Greiner white solid bottom 1536-well assay plates; columns 3-4 receive only TEA buffer as 0x PGK controls. Compounds are then transferred via Kalypsys pin tool equipped with 1536-pin array (10nl slotted pins, V&P Scientific, San Diego, CA). Following addition of compound, 1ul of GAPDH (100nM final concentration, all columns) is added to initiate the reaction (this upstream coupling enzyme is necessary for in-well production of PGK substrate, 1,3-bisphosphoglycerate (1,3-BPG), which is unstable and not commercially available). The plates are then incubated at room temperature for 60 minutes. Kinase-Glo Plus reagent is added (2ul) and plates incubated for 10 minutes, before being transferred to a ViewLux high-throughput CCD imager (PerkinElmer) wherein single end-point measurements of luminescence are acquired using a clear filter. All reagents are diluted in an assay buffer consisting of 100mM TEA (pH 7.6), 5mM MgCl2 and 0.01% Tween-20.
In the case of `O=C(N[C@@H](Cc1ccccc1)C(=O)CCl)OCc1ccccc1`, the “activity, negative = inhibition” value is reported as 9.2%. For `O=C(OCCN1CCOCC1)C1(c2ccccc2)CCCCC1`, the “activity, negative = inhibition” value was 10.7%. In the case of `Brc1c(Br)c(Br)c2[nH]cnc2c1Br`, the “activity, negative = inhibition” value is reported as 8.48%. For `CC(C)(C)c1cc(/C=C(\C#N)C(N)=S)cc(C(C)(C)C)c1O`, the “activity, negative = inhibition” value was -0.438%. `CC(C)Cn1c(=O)n(C)c(=O)c2[nH]cnc21` was tested, and the “activity, negative = inhibition” value was -2.55%. In the case of `CCCCC[C@H](CC(=O)NO)C(=O)N[C@H](C(=O)N1CCC[C@H]1CO)C(C)C`, the “activity, negative = inhibition” value is reported as 1.7%. With `CCCn1c(=O)c(C)cn2nc(N)nc12` the “activity, negative = inhibition” value was 5.7%. With `COc1cccc(OC)c1OCCNCC1CSc2ccccc2O1` (stereo not given) the “activity, negative = inhibition” value was 12.6%. For `CC[C@H](NC(=O)c1c(C)c(-c2ccccc2)nc2ccccc12)c1ccccc1`, the “activity, negative = inhibition” value was -2.7%. `O=C(O)C1=CC(=C(c2ccc(O)c(C(=O)O)c2)c2ccc(O)c(C(=O)O)c2)C=CC1=O` was tested, and the Potency was 75.7 nM (active). For `CC1=C(/C=C/C(C)=C/C=C/C(C)=C\C(=O)O)C(C)(C)CCC1`, the “activity, negative = inhibition” value was 1.83%. For `CC(C)(C)NCC(O)COc1cccc2[nH]c(=O)[nH]c12` (stereo not given), the “activity, negative = inhibition” value was 10.5%. `NC(=O)CC[C@H](N)C(=O)O` was tested, and the “activity, negative = inhibition” value was 0.535%. With `N#Cc1cc([N+](=O)[O-])c2sc(C(N)=O)[n+]([O-])c2c1` the “activity, negative = inhibition” value was 6.2%. With `N=C(N)c1ccc(OCCCCCOc2ccc(C(=N)N)cc2)cc1` (tested in a mixture with another compound) the “activity, negative = inhibition” value was 11.1%. In the case of `Cc1cccc(C2CN(C)CCc3c2cc(O)c(O)c3Cl)c1` (stereo not given), the “activity, negative = inhibition” value is reported as 3.3%. For `CCC1(O)CC2CN(CCc3c([nH]c4ccccc34)[C@@](C(=O)OC)(c3cc4c(cc3OC)N(C)C3[C@]45CCN4CC=C[C@@](CC)([C@@H](OC(C)=O)[C@]3(O)C(=O)OC)[C@H]45)C2)C1` (stereo not given in full), the “activity, negative = inhibition” value was 8.03%. With `CNCCNS(=O)(=O)c1cccc2cnccc12` the “activity, negative = inhibition” value was 2.88%. With `C=CC[C@H](N)C(=O)O` the “activity, negative = inhibition” value was 0.891%. For `CCCCCCCCCCCCCCC[C@H](O)[C@H](N)CO`, the “activity, negative = inhibition” value was 8.94%. For `COc1ccccc1N1CCN(CCN(C(=O)c2ccc(F)cc2)c2ccccn2)CC1`, the “activity, negative = inhibition” value was 19%. `c1ccc2c(c1)CC(N1CCN(c3cccc4c3OCCO4)CC1)C2` was tested, and the “activity, negative = inhibition” value was 14.4%. For `C=CCN1CCc2cc(O)c(O)cc2C(c2ccccc2)C1` (stereo not given), the “activity, negative = inhibition” value was 4.05%. With `O=C(O)/C=C/c1ccc(O)c(O)c1` the “activity, negative = inhibition” value was 11.8%. In the case of `NC/C=C\C(=O)O`, the “activity, negative = inhibition” value is reported as 3.24%. In the case of `O=C1C2C=CC=CC2=NC(=S)N1CCN1CCC(=C(c2ccc(F)cc2)c2ccc(F)cc2)CC1` (stereo not given), the “activity, negative = inhibition” value is reported as 12.9%. `O=c1onc2n1-c1cc(Br)ccc1OC2` was tested, and the “activity, negative = inhibition” value was 4.29%. For `CN1CC(O)C(O)C(O)C1CO` (stereo not given), the “activity, negative = inhibition” value was 11.2%. In the case of `COC(=O)C1=C(C)NC(C)=C([N+](=O)[O-])C1c1ccccc1C(F)(F)F` (stereo not given), the “activity, negative = inhibition” value is reported as 17.4%. With `CN1CCCC1CCOC(C)(c1ccccc1)c1ccc(Cl)cc1` (stereo not given) the “activity, negative = inhibition” value was -0.0033%. In the case of `O=[N+]([O-])c1cccc2cn[nH]c12`, the “activity, negative = inhibition” value is reported as 10.6%. In the case of `CN(C)CCCc1cc(C(=O)Nc2ccc(-c3ccncc3)cc2)ccc1O`, the “activity, negative = inhibition” value is reported as 4.71%. For `CN[C@H](CC(=O)O)C(=O)O`, the “activity, negative = inhibition” value was 10.5%. `CC(=O)[C@H]1CCC2C3CC=C4C[C@@H](OS(=O)(=O)O)CC[C@]4(C)C3CC[C@@]21C` (stereo not given in full) was tested, and the “activity, negative = inhibition” value was -2.73%. `CC(N)=O` was tested, and the “activity, negative = inhibition” value was -0.376%. For `O=C(O)c1ccccc1Nc1cccc(OCc2ccc3ccccc3n2)c1`, the “activity, negative = inhibition” value was 8.16%. In the case of `O=c1ccn([C@@H]2O[C@H](COP(=O)(O)OP(=O)(O)O)[C@@H](O)[C@H]2O)c(=O)[nH]1`, the “activity, negative = inhibition” value is reported as 0.575%. For `CC(C)(CO)Cc1cc(C(C)(C)C)c(O)c(C(C)(C)C)c1`, the “activity, negative = inhibition” value was 0.35%. `CN1CCc2cc(Cl)c(O)cc2[C@@H](c2ccccc2)C1` was tested, and the “activity, negative = inhibition” value was 10.5%. For `OCC1NCC(O)C(O)C1O` (stereo not given), the “activity, negative = inhibition” value was 5.31%.
